Data reported in PubChem BioAssay AID2288 (National Center for Advancing Translational Sciences (NCATS), 2010).
The campaign covered roughly 340,000 compounds. Fewer than 10 were called active. Roughly 2% stayed inconclusive and do not appear here. The call rests on the fitted dose curve; in most records, active means well fitted curve in the direction sought with a large enough effect; inconclusive means small, poorly fitted or top-dose-only effect, or another doubt; inactive means no such curve, though single readings can be large or run the other way. Only a sample is shown.

assay: qHTS Assay for Modulators of miRNAs and/orActivators of miR-21; conditions: HeLa miR-21 FLuc reporter, luciferase, 48 h; series mostly up to 38.3 µM;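 further: miR-21 action dims this reporter so a rising signal means less miR-21 action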
Text: MLSCN Grant: 1 R21 NS059478-01 Assay Provider: Qihong Huang, The Wistar Institute NCGC Assay Overview: MicroRNAs (miRNAs) are endogenously encoded small (~20-25 nucleotides), nonprotein-coding RNAs that are involved in post-transcriptional repression of target messenger RNAs (mRNAs) (Le and Hannon, 2004). Estimated to be involved in the regulation of 30% of all protein-coding mRNAs (Filipowicz et al., 2008), miRNAs play a significant role in many biological processes including cellular differentiation and tissue development (Ghildiyal and Zamore, 2009).
NCGC Assay Protocol Summary: Reagents: HeLa cells stably expressing firefly luciferase (FLuc) under the control of a CMV promoter (upstream) and a miR-21 binding sequence directly downstream of the gene. These cells endogenously express miR-21. Control compounds used were compound C3 (provided by collaborator), N6-phenyladenosine (MP Biomedicals, 0215379625), and DMSO. Assay Summary: 6uL of HeLa miR-21-FLuc cells in assay buffer (DMEM, Invitrogen #21063-029; 10% FBS, HyClone #SH30071.03) were dispensed at 2000cells/well (3.3 x 10^5 cells/mL) into Greiner solid-white TC-treated 1536-well plates using a Multidrop Combi (Thermo Fisher Scientific). Plates were incubated for one hour at 37 degree Celsius, 95% humidity, 5% CO2. These assay plates were then treated with 23nL of compound or DMSO using a Kalypsys pin tool, which allows for delivery of a 24-point titration of each compound to the assay plate, with a final compound concentration ranging from approximately 40uM to 5pM. Assay plates were then incubated for 48 hours. After incubation, plates were allowed to come to RT for one hour prior to delivery of 3uL of 3X luciferase detection reagent. After a 15 minute incubation to allow for cell lysis, luciferase activity was measured using a ViewLux CCD imager (PerkinElmer), with an average exposure time of 2-12 seconds. Keywords: NIH Roadmap, MLPCN, MLSMR, qHTS, miR-21, microRNA, firefly luciferase, FLuc.

outcome, inactive:
O=S(=O)(c1ccc(C2CCCCC2)cc1)N1CCN(c2ccc(Cl)c(Cl)c2)CC1
O=C(NCCC1=CCCCC1)c1ccc2c(c1)N(Cc1ccccc1F)C(=O)c1ccccc1S2(=O)=O
CN(C)S(=O)(=O)c1ccc(C(=O)N(Cc2cccnc2)c2nc3c(F)cc(F)cc3s2)cc1
CCNC(=O)Cn1nc(C)n2c(cc3c(OC)cccc32)c1=O
CCn1cc(C(=O)N2CCN(c3cc(C)ccc3C)CC2)c(=O)c2cc(S(=O)(=O)N(C)C3CCCCC3)ccc21
CCC(=O)N1CCc2cc(CNC(=O)Nc3ccccc3Cl)ccc21
Cc1cc(C)c(NC(=O)c2cc3sc(Cl)cc3n2C)c(C)c1
COc1ccc(C(F)(F)F)cc1NC(=O)c1sc2nc(-c3cccs3)ccc2c1N
Cc1cc2n(n1)C(c1cc(C(C)(C)C)c(O)cc1O)Nc1ccccc1-2 (stereo unspecified)
CCc1ccc(C2C(C(=O)Nc3ccccc3)=C(C)Nc3c(C(=O)Nc4ccc(C)cc4)cnn32)cc1 (stereo unspecified)
Cc1ccc(C)c(N2C(=O)N(Cc3c(F)cccc3Cl)c3ccccc3S2(=O)=O)c1
Clc1cccc(-n2ncc3c(NCCc4ccccc4)ncnc32)c1
CCOc1ccc(N2CC(C)Cn3c2nc2c3c(=O)n(Cc3c(F)cccc3Cl)c(=O)n2C)cc1 (stereo unspecified)
CCc1cc2c(cc3c(=O)n(CC(=O)N4CCN(c5cc(Cl)ccc5C)CC4)nc(CC)n32)s1
COc1ccc(-n2ccnc(NCCc3ccc(Cl)cc3)c2=O)cc1OC
O=C1CCCc2cc(S(=O)(=O)N3CCCC(C(=O)NCc4ccccc4)C3)ccc2N1 (stereo unspecified)
CCOC(=O)c1c(NC(=O)c2cc(CC)on2)sc(C(C)=O)c1C
CCOc1ccc(N(CC)C(=O)C2CCN(S(=O)(=O)c3cccc4nonc34)CC2)cc1
COc1ccccc1C1C(C(=O)N2CCCCC2)=C(C)Nc2nc3ccccc3n21 (stereo unspecified)
O=C(Nc1c(-c2ccc(F)cc2)nc2ccccn12)c1cccc(F)c1
O=C(CCn1c(=O)c2sccc2n(Cc2ccc(F)cc2)c1=O)NCc1ccc2c(c1)OCO2
COc1cc(OC)cc(-c2nc3nc(C)c(CCC(=O)Nc4ccccc4)c(C)n3n2)c1
Cc1ccccc1-c1nc2scc(CCNC(=O)C(=O)Nc3ccc(F)cc3F)n2n1
Cc1cccc2nc(-c3ccc(Cl)s3)c(Nc3ccc4c(c3)OCCO4)n12
O=C(Cn1c(=O)n(Cc2ccccc2)c(=O)c2sc3ccccc3c21)Nc1ccccc1F
COc1ccc(-c2cc(-c3ccccc3)nc3c2COc2ccc(Cl)cc2-3)cc1
